Measurements reported in PubChem BioAssay (EPA / NIEHS).
Active and inactive are the calls of the source. Rule for the calls: active = hit-call score of the fitted dose curve at least 0.9, where 1 is the maximum; inactive = score below 0.9.

Read-out: Vascular cell adhesion molecule 1 (VCAM1), VCAM1 (gene 7412)
Assay: BSK_hDFCGF_VCAM1: BioMAP Diversity Plus: hDFCGF Assay for Vascular cell adhesion molecule 1 (VCAM1) Biomarker Activity (AID 2283065);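 for AC50: VCAM-1 protein level quantified by ELISA after 24 h chemical exposure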
Conditions: primary human foreskin fibroblasts; actives raise or lower the signal
How it was run: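 Human foreskin fibroblast primary cells, chemical exposure 24 h; VCAM-1 by ELISA; bidirectional fit, DMSO = negative control/baseline.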

| Structure (SMILES) | outcome | AC50 |
| --- | --- | --- |
| O=C(O)CC(O)(CC(=O)O)C(=O)O | inactive |  |
| COc1ccc(OC(F)(F)F)cc1CN[C@H]1CCCN[C@H]1c1ccccc1 | inactive |  |
| CS(=O)(=O)c1ccc([C@@H](C[C@H]2CCC(=O)C2)C(=O)Nc2cnccn2)cc1Cl | inactive |  |
| O=C1c2c(O)cccc2Cc2cccc(O)c21 |  | 20 µM (active) |
| Cc1c(C)c2c(c(C)c1O)CCC(C)(COc1ccc(CC3SC(=O)NC3=O)cc1)O2 (centres undefined) |  | 11.8 µM (active) |
| CCCCC(CC)COC(=O)CCCCCCCC(=O)OCC(CC)CCCC (centres undefined) | inactive |  |
| C#CC(O)C(CC)CCCC (centres undefined) | inactive |  |
| NCCOCCOCCN | inactive |  |
| COC(=O)[C@H]1[C@H]2C[C@@H]3c4[nH]c5cc(OC)ccc5c4CCN3C[C@H]2C[C@@H](OC(=O)c2cc(OC)c(OC)c(OC)c2)[C@@H]1OC | inactive |  |
| COC(=O)CCC(=O)OC | inactive |  |
| CC(=O)O | inactive |  |
| CC(=O)CC(c1ccccc1)c1c(O)c2ccccc2oc1=O (centres undefined) | inactive |  |
| CC(=O)O[C@]1(C(C)=O)CC[C@H]2[C@@H]3C=C(Cl)C4=CC(=O)[C@@H]5C[C@@H]5[C@]4(C)[C@H]3CC[C@@]21C | inactive |  |
| c1ccc2occc2c1 | inactive |  |
| NC1CCCCC1 | inactive |  |
| NC(=Nc1ccccc1)Nc1ccccc1 | inactive |  |
| CCCCC(CC)COP(=O)(OCC(CC)CCCC)OCC(CC)CCCC (centres undefined) | inactive |  |
| O=C(N[C@@H](c1ccccc1)[C@@H]1CCCCN1)c1cccc(C(F)(F)F)c1Cl | inactive |  |
| Oc1ccccc1O |  | 2.5 µM (active) |
| CC(=O)[C@@]1(O)CC[C@H]2[C@@H]3CCC4=CC(=O)CC[C@]4(C)[C@H]3CC[C@@]21C | inactive |  |
| CCCCOC(=O)CCCCC(=O)OCCCC | inactive |  |
| CCc1nc(N)nc(N)c1-c1ccc(Cl)cc1 | inactive |  |
| CO[C@@H]1COCC[C@@H]1N[C@@H]1CC[C@@](C(=O)N2CCc3ncc(C(F)(F)F)cc3C2)(C(C)C)C1 | inactive |  |
| O=C1OC(c2ccc(O)cc2)(c2ccc(O)cc2)c2ccccc21 |  | 31.2 µM (active) |
| CN(C)CCCN1c2ccccc2Sc2ccc(Cl)cc21 |  | 24.7 µM (active) |
| CC(C)OC(=O)C(C)(C)Oc1ccc(C(=O)c2ccc(Cl)cc2)cc1 | inactive |  |
| CCCCC(CC)CO (centres undefined) | inactive |  |
| CCCCCCC(C=O)=Cc1ccccc1 |  | 32 µM (active) |
| CCOCCOCCO | inactive |  |
